# High-throughput results: PubChem, National Center for Advancing Translational Sciences (NCATS)
# The sample as a whole holds a higher share of hits than the screen did.
# DT40 TDP1 no CPT = qHTS for Inhibitors of human tyrosyl-DNA phosphodiesterase 1 (TDP1): qHTS in cells in absence of CPT. DT40 Tdp1-/- hTDP1 cells, no CPT, ATP luminescence, 48 h. Potency, µM (series often up to 46.2 µM), without a hit: top-dose activity change, negative = growth inhibition, actives largely listed as inhibitors. hit rate 15% among 420,000; also: potency is read from the fitted curve at half-maximal effect; nearly all actives have a fitted effect of over 55% in size
#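 DT40 Tdp1-/-;hTDP1 cells, no CPT (DMSO vehicle only), 400 cells/well; compounds pin-transferred; ≥48 hr, 37 °C; CellTiter-Glo 30 min RT dark, luminescence read.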
# TDP1 cell CPT = DT40-hTDP1 cell growth loss with CPT | Potency, µM (titrated, usually from 46.2 µM), without a hit: at the top dose activity change, negative = growth inhibition, most hits filed as inhibitors | chicken DT40 Tdp1-/-;hTDP1 cells + 20 nM CPT, ATP luminescence, 48 h | hit rate 12% among 420,000; also: potency is read from the fitted curve at half-maximal effect; nearly all actives have a fitted effect of over 55% in size
#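 Chicken DT40 Tdp1-/- cells stably complemented with human TDP1 were seeded at 400 cells/well in medium containing 20 nM camptothecin, exposed to pin-transferred compounds, and grown at 37 °C for at least 48 hr. Viability was read as ATP luminescence.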
# HT1080-NT tox = kills 2HG-producing HT-1080-NT fibrosarcoma cells; HT-1080-NT fibrosarcoma viability, CellTiter-Glo ATP luminescence, 48 h; Potency, µM (highest dose often 46.1 µM), without a hit: at the top dose activity, negative = less viability, hits mostly cytotoxic; hit rate 1.6% among 360,000;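 also: NT is the 2HG producing partner of a matched IDH1 knockdown line; potency is read from the fitted curve at half-maximal effect; 0% = DMSO-treated cells and -100% = media-only wells without cells; nearly all actives have a fitted effect of over 55% in size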
#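 750 cells/well, RPMI + 5% FBS; 2 h settle, compound pin-transfer, 48 h at 37 degrees C. CellTiter-Glo 10 min RT, luminescence. Normalized to DMSO and media-only wells.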
# 12-LOX inh = ALOX12 (human) lipoxygenase inhibition. P18054. purified 12hLO, xylenol orange hydroperoxide absorbance. Potency, µM (series often up to 108 µM), for inactives: at the top dose activity change, negative = inhibition, usual class: inhibitors. hit rate 1.1% among 580,000; also: potency is read from the fitted curve at half-maximal effect
# Target sequence (P18054 whole entry, looked up): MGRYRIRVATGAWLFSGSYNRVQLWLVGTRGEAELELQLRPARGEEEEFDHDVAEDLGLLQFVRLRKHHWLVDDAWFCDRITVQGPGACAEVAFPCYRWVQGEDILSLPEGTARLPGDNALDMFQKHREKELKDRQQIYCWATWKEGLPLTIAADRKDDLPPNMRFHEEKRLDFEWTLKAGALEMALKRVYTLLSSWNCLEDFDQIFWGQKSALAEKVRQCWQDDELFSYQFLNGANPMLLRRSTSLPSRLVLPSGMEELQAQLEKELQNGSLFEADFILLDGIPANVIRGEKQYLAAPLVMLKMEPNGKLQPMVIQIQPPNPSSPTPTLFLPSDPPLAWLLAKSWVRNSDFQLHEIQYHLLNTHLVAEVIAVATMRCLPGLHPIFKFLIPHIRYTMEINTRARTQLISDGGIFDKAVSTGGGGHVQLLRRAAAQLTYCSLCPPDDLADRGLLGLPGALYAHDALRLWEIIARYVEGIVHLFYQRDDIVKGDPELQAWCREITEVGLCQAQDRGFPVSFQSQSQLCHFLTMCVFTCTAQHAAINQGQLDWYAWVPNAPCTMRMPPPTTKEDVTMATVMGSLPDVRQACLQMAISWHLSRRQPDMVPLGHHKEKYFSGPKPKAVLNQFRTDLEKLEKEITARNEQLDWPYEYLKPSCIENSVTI
#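 Hydroperoxide product was detected by ferrous iron/xylenol orange as the 573 to 405 nm absorbance ratio. Arachidonic acid at 40 uM (final) was turned over for 30 min at room temperature by 150 nM human 12hLO, pH 7.0 Hepes buffer, after 15 min compound preincubation.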
# IL-1B inflam inh = blocks inflammasome-driven IL-1 beta release; THP-1 LPS/ATP IL-1B secretion, AlphaLISA, 16 h; stronger effect = lower value; activity change, % at 57.5 µM; hit rate 4.7% among 360,000; AID 743279; in the data active = activity change below about -50%; inconclusive = mostly about -30% to -49%
#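 THP-1 cells pretreated 1 hr with compounds (up to 57.5 uM final), then stimulated with LPS (250 ng/mL final) plus ATP (1.25 mM final); secreted IL-1B measured by AlphaLISA after 16 hr, decreased signal indicating inhibition.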
# HT1080 IDH1KD tx = HT-1080 IDH1 knockdown cell toxicity (counter line). AID 686971. hit rate 2% among 360,000. Potency, µM (titrated, usually from 46.1 µM), inactives show at the highest dose activity, negative = toxicity, most hits filed as cytotoxic. HT-1080 IDH1 knockdown viability, ATP luminescence, 48 h;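 also: potency is read from the fitted curve at half-maximal effect; 0% = DMSO wells and -100% = cell-free medium wells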
#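 In this qHTS, HT-1080 cells depleted of IDH1 are exposed for 48 h at 37 °C to compound titrations. Toxicity is scored from CellTiter-Glo luminescence, with DMSO as full viability and medium alone as none.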
# Active calls of the source: *; ? = inconclusive; nt = no result shown; [ ] = dose if it differs, or a comment. Unless noted, calls follow the shape of the dose curve; as a rule, active = well fitted curve in the direction sought with a large enough effect; inconclusive = small, poorly fitted or top-dose-only effect, or another doubt; inactive = no such curve, though single readings can be large; an effect the other way counts as inactive or inconclusive. Unless noted, % is scaled to controls: 0 for no effect and ±100 for the full control effect.
SMILES,DT40 TDP1 no CPT,TDP1 cell CPT,HT1080-NT tox,12-LOX inh,IL-1B inflam inh,HT1080 IDH1KD tx
Cc1nn(C)c(C)c1CNC(=O)c1nn2c(c1Cl)NC(c1cccs1)CC2C(F)(F)F (stereo unspecified),9.2µM*,16.4µM*,?,8.1%[57.4 µM],15.2,?
COc1ccc(-c2sc3cc4c(cc3c2C#CC2(O)CCCCC2)OCO4)cc1,20.6µM*,18.4µM*,-20.5%,?,-9.1,-24.5%
CCc1ccccc1NC(=O)c1cc2c(Cl)nc3ccccc3c2s1,?,?,nt,-26.6%,nt,nt
Cc1ccc(-c2nn(C(C)(C)C)c3ncnc(NS(=O)(=O)c4ccc([N+](=O)[O-])cc4)c23)cc1,18.4µM*,20.6µM*,-22.3%,-27.7%,0.0,-20.9%
Cc1ccccc1OCCC(=O)Nc1ccc(N2CCOCC2)cc1,nt,nt,nt,16.6%,nt,nt
Cc1ccc(Cl)cc1NC(=O)Cn1c(N2CCCCC2)nc(C)c(C)c1=O,nt,nt,nt,37.9%,nt,nt
COc1ccc(N2CCN(Cc3nc(-c4ccc(C)cc4)no3)CC2)cc1,23.1µM*,?,nt,-28.9%,nt,nt
O=C(NCCCN1CCOCC1)c1cc(-c2ccc3c(c2)OCO3)nc2ccccc12,?,-29.0%,-5.6%,-24.4%,?,-2.2%
Cc1ccccc1NC(=O)/C(C#N)=C/c1ccccc1C(F)(F)F,?,-21.9%,-3.7%,-29.0%,-71.8*,-2.7%
O=C(Nc1ccccc1C(=O)OCc1cc(=O)n2ccsc2n1)c1cccc(F)c1,11.6µM*,18.4µM*,nt,-17.8%,nt,nt
CC(C)CC(C(=O)NCc1ccc(F)cc1)N1Cc2ccccc2C1=O (stereo unspecified),?,?,nt,0.5%,nt,nt
CCCC(=O)Nc1ccc(S(=O)(=O)NCCn2nc(-c3ccc(F)cc3)ccc2=O)cc1,nt,nt,nt,-40.5%,nt,nt
CCCC(=O)c1cc(O)c(O)cc1O,17.2µM*,?,nt,1.65µM*,nt,nt
COc1ccc(C)cc1NC(=O)Cn1c(=O)oc2ccccc21,2.06µM*,9.2µM*,6.7%,322.4%,-4.1,-7.5%
CCOC(=O)CSc1n[nH]c2nc3c(c(=O)n12)C1(CCCC1)Cc1ccccc1-3,nt,nt,nt,-19.7%,nt,nt
N#Cc1cccc(CSc2nnc(N3CCCC3)n2-c2cccc(Cl)c2)c1,nt,nt,nt,15.4%,nt,nt
Cc1ccc(S(=O)(=O)Nc2ccc3c(c2)CCC3)cc1C,-5.5%,-4.2%,5.4%,-5.6%,15.3,2.3%
Cc1noc(C)c1COc1ccccc1C(=O)N(C)Cc1ccc(C(C)(C)C)cc1,6.51µM*,7.31µM*,-23.6%,?,54.4,?
Cc1noc(C)c1-c1nc(Nc2ccncc2)c2ccccc2n1,?,-11.6%,nt,?,nt,nt
COc1cc2cc(C(=O)N[C@@H](C)C(=O)Nc3nccs3)n(C)c2c(OC)c1OC,nt,nt,nt,0.5%,nt,nt
CCn1c(NCc2cccc(Cl)c2)nc2ccccc21,23.1µM*,?,nt,-20.9%,nt,nt
c1ccc(-c2csc(NC3CCCCC3)n2)cc1,-15.0%,5.6%,-15.8%,?,13.8,-6.8%
Cc1cc(C)c(C)c(S(=O)(=O)N2CCN(C(C)c3nc4ccccc4c(=O)[nH]3)CC2)c1C (stereo unspecified),nt,nt,nt,-4.2%,nt,nt
O=C(c1ccccc1Cl)N(Cc1ccco1)Cc1ccco1,14.6µM*,20.6µM*,nt,-22.6%,nt,nt
COc1cc(NC(=O)COC(=O)c2ccc3c(c2)NC(=O)CS3)c(C)cc1[N+](=O)[O-],nt,nt,nt,-23.8%,nt,nt
SMILES,DT40 TDP1 no CPT,TDP1 cell CPT,HT1080-NT tox,12-LOX inh,IL-1B inflam inh,HT1080 IDH1KD tx
C=CCOc1c(Cl)cc(C(=S)N2CCCC2)cc1OCC,7.31µM*,5.8µM*,?,5.3%,2.2,9.2µM*
COCCCNc1oc(-c2ccc(COc3ccc(Cl)cc3)o2)nc1C#N,?,16.4µM*,nt,-11.7%,nt,nt
Cc1ccc2nc(C3CCCCC3)c(Cc3ccsc3)n2c1,9.2µM*,13µM*,-29.7%,?,-11.4,?
COc1ccc(CCC(=O)Nc2nc3ccccc3[nH]2)cc1OC,1.6%,-1.9%,-1.0%,0.0%,4.2,0.2%
COc1ccc2c(c1)C[C@]1(C)c3ccccc3C(=O)N(Cc3ccccc3)[C@H]21,6.31µM*,16.4µM*,-24.5%,-27.0%,-11.8,?
CCOC(=O)N1CCc2c(sc3c2c(=O)n(CCc2ccccc2)c(=O)n3CC(=O)Nc2ccccc2C)C1,8.2µM*,8.2µM*,nt,-6.7%,nt,nt
O=C1NC[C@H](Cc2ccccc2)N(C[C@H]2CCCN2C[C@H](Cc2ccc(O)cc2)N2C[C@H](Cc3ccc(O)cc3)N(CC3CCCCCC3)C(=O)C2=O)C1=O,?,?,?,15.8µM*,?,?
O=C(c1ccc(Cl)cc1)N1CCNc2cnc(Nc3ccccc3)nc2C1,nt,nt,nt,-12.6%[176 µM],nt,nt
COC(=O)c1ccc(NC(=O)CC2C(=O)N(c3cccc(OC)c3)C(=O)N2Cc2cccs2)cc1 (stereo unspecified),?,?,nt,-10.0%,nt,nt
CCCCNc1nc(-c2ccc3c(c2)CC(=O)N3)cs1,nt,nt,nt,31.6µM*,nt,nt
CCc1ccc(C(=O)COC(=O)c2ccc3cc(OC)ccc3c2)s1,nt,nt,nt,48.6%,nt,nt
O=C(c1cc2cc(Cl)ccc2[nH]1)N1CCN(C(=O)c2ccco2)CC1,?,?,-0.4%,44.7µM*,-14.0,0.0%
O=[N+]([O-])c1ccc(N2CCCCCC2)c([N+](=O)[O-])c1,-24.2%,-10.9%,-1.6%,?,-8.5,-3.6%
O=C(NCC1(COc2cccnc2)C[C@@H](O)[C@@H](O)C1)c1cccnc1 (stereo partly specified),nt,nt,nt,6.8%[176 µM],nt,nt
CC(C)C[C@H](NC(=O)CNC(=O)c1cc(Cl)ccc1Cl)B(O)O,nt,nt,nt,-20.8%[57.4 µM],nt,nt
COc1cc(-c2noc(C)c2/C=C/c2cccc([N+](=O)[O-])c2)cc(OC)c1OC,1.64µM*,1.3µM*,2.31µM*,?,56.7,3.66µM*
CSc1ccccc1NC(=O)c1csc(C)c1C,nt,nt,nt,0.0%,nt,nt
COc1cc(/C=C(\C#N)c2nc3ccccc3n2C)cc(OC)c1OC,11.6µM*,29.1µM*,nt,-21.7%,nt,nt
CNc1c(Cl)cc(C=O)cc1Cl,-10.2%,5.4%,nt,nt,nt,nt
COc1cc([N+](=O)[O-])ccc1NC(=O)CC1SC(=Nc2ccc(F)cc2)N(CCC2=CCCCC2)C1=O (stereo unspecified),14.6µM*,16.4µM*,-1.4%,-11.7%,-4.0,-3.5%
Cc1ccc(C(=O)Nc2cccc(-c3nc(CNC(=O)c4cccc(C)c4C)c(C)o3)c2)s1,20.6µM*,23.1µM*,nt,9.2%,nt,nt
CN(Cc1nc(-c2ccc(Cl)cc2)no1)C(=O)c1ccco1,?,-25.7%,-17.8%,-19.5%,-8.6,-13.6%
